# Experimental data taken from PubChem BioAssay (Tox21).
# Unmarked numbers belong to inactive results. Records with an inconclusive call do not appear. Entries that show only a call come without a potency. Active and inactive are the calls of the source. Unless noted, the call rests on the fitted dose curve.
# Experiments:
# [1] = Nuclear factor erythroid 2-related factor 2/antioxidant responsive element (Nrf2/ARE) small molecule agonists: qHTS cell viability counter screen in human keratinocytes (AID 1919968; active means well fitted curve in the direction sought with a large enough effect in the repeat runs; an effect the other way counts as inactive or inconclusive; further: nearly all actives have a fitted effect of over 55% in size)
# How it was run: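 KeratinoSens cells (HaCaT keratinocytes stably carrying an ARE-luciferase reporter) were seeded at 1,500 cells/well and rested 5 h at 37 C/5% CO2. They were then exposed to compounds in DMSO for 23 h. Viability was read by CellTiter-Fluor fluorescence after 1 h.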
# [2] = Nuclear factor erythroid 2-related factor 2/antioxidant responsive element (Nrf2/ARE) small molecule agonists: luciferase reporter gene qHTS assay in human keratinocytes (AID 1919969); further: nearly all actives have a fitted effect of over 35% in size; further: potency means the concentration at half of the fitted maximal effect
# [3] = biological target: Gonadotropin-releasing hormone receptor (Homo sapiens) (UniProt P30968); assay: Human gonadotropin-releasing hormone receptor (GnRHR) small molecule agonists, calcium flux assay in GnRHR-HEK293 cells (AID 1920063); further: nearly all actives have a fitted effect of over 35% in size
# How it was run: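 HEK293 cells stably expressing human GnRHR were plated 18 h at 37 °C, loaded with calcium dye 1 h at 37 °C, then given compound in agonist mode; fluorescence (Ex/Em 480/540) read kinetically for 3 min at 1 s intervals.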
# [4] = biological target: KiSS-1 receptor (Homo sapiens) (UniProt Q969F8); assay: Human kisspeptin (KISS1R) small molecule agonists, calcium flux assay in KISS1R-HEK293 cells (AID 1920064; active means well fitted curve in the direction sought with a large enough effect in the repeat runs; an effect the other way counts as inactive or inconclusive)
# How it was run: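 HEK293 cells stably expressing human KISS1R were plated 18 h at 37 °C, loaded with calcium dye for 1 h at 37 °C, then given compound by pin tool. Fluorescence (Ex/Em 480/540) was read kinetically for 3 min.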
# [5] = G protein-coupled receptor (GPCR) small molecule agonists, calcium flux assay: HEK293 wild type cell line counter screen (AID 1920065)
# How it was run: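 Cells were plated and cultured 18 h at 37 C/5% CO2, then loaded with calcium dye for 1 h at 37 C. Compounds in DMSO were pin-transferred in agonist mode, and fluorescence (Ex/Em 480/540) was read kinetically for 3 min at 1 s intervals.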
# [6] = p53 small molecule agonists, cell-based qHTS assay with human liver microsomes (AID 1963577);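 further: p53 response element beta-lactamase reporter cells with liver microsomes plus NADPH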
# How it was run: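 In this qHTS, p53 response-element beta-lactamase cells receive test compound together with a microsome/NADPH activating system (0.5 mg/mL final each) and are incubated 16 h at 37 C before LiveBLAzer fluorescence detection.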
# [7] = p53 small molecule agonists, cell-based qHTS assay with rat liver microsomes (AID 1963578)
# How it was run: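 Agonist mode in p53RE-bla reporter cells, with compounds co-incubated 16 h at 37 C alongside 0.5 mg/mL rat liver microsomes and 0.5 mg/mL NADPH (final), followed by a 2 h LiveBLAzer detection step.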
# [8] = p53 small molecule agonists, cell-based qHTS assay with human liver microsomes: qHTS cell viability counter screen (AID 1963579); further: nearly all actives have a fitted effect of over 45% in size
# How it was run: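 Metabolically activated exposure: compounds, human liver microsomes and NADPH (0.5 mg/mL final apiece) were added to p53RE-bla cells seeded 5 h earlier, left 16 h at 37 C, and then assessed for viability by CellTiter-Glo luminescence.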
# [9] = p53 small molecule agonists, cell-based qHTS assay with rat liver microsomes: qHTS cell viability counter screen (AID 1963580); further: nearly all actives have a fitted effect of over 45% in size
# How it was run: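 p53RE-bla HCT-116 cells (4,000/well) rested 5 h at 37 C, then given Tox21 compounds in DMSO with rat liver microsomes (0.5 mg/mL final) plus NADPH (0.5 mg/mL final) for 16 h at 37 C. Viability read by CellTiter-Glo luminescence after 30 min at room temperature.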
# [10] = p53 small molecule agonists, cell-based qHTS assay: qHTS cell viability counter screen (AID 1963581); further: nearly all actives have a fitted effect of over 45% in size
# How it was run: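 p53RE-bla HCT-116 cells were exposed to compounds for 16 h at 37 C; after the beta-lactamase FRET read in the same wells, CellTiter-Glo was added and luminescence (intracellular ATP) read after 30 min at room temperature.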
# [11] = p53 small molecule agonists, cell-based qHTS assay (AID 1963582; active means well fitted activation curve with a large enough effect in the signal ratio in the repeat runs, not every such curve was filed as active; the % refers to the signal ratio; further: potency means the concentration at half of the fitted maximal effect)
# How it was run: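 p53RE-bla beta-lactamase reporter cells rested 5 h at 37 C/5% CO2, then received compounds in DMSO by pin transfer and were incubated 16 h at 37 C. LiveBLAzer B/G FRET substrate was loaded for 2 h at room temperature before fluorescence reading.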
# [12] = biological target: 5-hydroxytryptamine receptor 2A (Homo sapiens) (UniProt P28223); assay: 5-hydroxytryptamine receptor 2A (HTR2A) small molecule agonists, cell-based qHTS assay (AID 1963587); further: nearly all actives have a fitted effect of over 30% in size
# How it was run: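 HTR2A-CHO cells, plated 18 h at 37 C/5% CO2, dye-loaded 1 h at 37 C; compounds in DMSO added by pin tool (agonist mode). Intracellular calcium flux read as kinetic fluorescence on FDSS over 2 min at 1 s intervals.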
# [13] = biological target: Muscarinic acetylcholine receptor M1 (Homo sapiens) (UniProt P11229); assay: Cholinergic receptor muscarinic 1 (CHRM1) small molecule antagonists, cell-based qHTS assay (AID 1963588); further: nearly all actives have a fitted effect of over 40% in size
# How it was run: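 CHRM1-CHO calcium-flux assay, antagonist mode. Cells were seeded 18 h, dye-loaded 1 h at 37 C and given compound for 5 min at RT, then acetylcholine was added at 50nM. FDSS fluorescence was read 3 min; 15 concentrations, three runs.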
# [14] = biological target: Muscarinic acetylcholine receptor M1 (Homo sapiens) (UniProt P11229); assay: Cholinergic receptor muscarinic 1 (CHRM1) small molecule agonists, cell-based qHTS assay (AID 1963589); further: nearly all actives have a fitted effect of over 35% in size
# How it was run: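 CHO cells stably expressing human CHRM1, seeded 18 h at 37 C/5% CO2, dye-loaded 1 h at 37 C, then given compound in agonist mode; intracellular calcium fluorescence read kinetically at 1 s intervals. Fifteen concentrations, three independent runs.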
# [15] = cAMP Responsive Elements (CRE) small molecule agonists, cell-based qHTS assay (AID 1963590)
# How it was run: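 CRE-bla HEK 293T cells in DMEM with 10% dialyzed FBS, NEAA, pyruvate and 25 mM HEPES were plated 18 h at 37 C/5% CO2, then exposed to compounds in DMSO for 3 h before LiveBLAzer B/G FRET substrate addition.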
# [16] = cAMP Responsive Elements (CRE) small molecule antagonists, cell-based qHTS assay (AID 1963591; active means well fitted inhibition curve with a large enough effect in the signal ratio in the repeat runs, not every such curve was filed as active; the % refers to the signal ratio)
# How it was run: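 CRE-bla HEK293T cells were plated 18 h at 37 °C/5% CO2, pinned with compound in DMSO, then stimulated with NKH477 at 0.25 uM final for 3 h. LiveBLAzer B/G FRET substrate was added and plates incubated 2 h at room temperature.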
# [17] = biological target: Beta-2 adrenergic receptor (Homo sapiens) (UniProt P07550); assay: Adrenergic beta2 receptor (ADRB2) small molecule antagonists, cell-based qHTS assay (AID 1963592); further: series mostly up to about 92 µM; nearly all actives have a fitted effect of over 50% in size
# How it was run: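 Cells (CHO, stable ADRB2 overexpression) incubated 18-20hr at 37C; compounds added from DMSO; agonist mix (1nM isoproterenol, 100uM IBMX, 25uM Ro-20-1724) added; 0.5hr RT; d2-cAMP and anti-cAMP-cryptate added; 1hr RT; 665/615 nm read.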
# [18] = biological target: D(2) dopamine receptor (Homo sapiens) (UniProt P14416); assay: Dopamine D2 receptor (DRD2) small molecule agonists, cell-based qHTS assay (AID 1963594); further: nearly all actives have a fitted effect of over 35% in size
# How it was run: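 HEK293 cells stably expressing DRD2 were cultured 24 h at 37 C, then given Ro20-1724 (0.1 mM final) and compounds for 10 min at room temperature. NKH477 (200nM) was then added for 30 min. cAMP was read by HTRF.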
# [19] = biological target: D(2) dopamine receptor (Homo sapiens) (UniProt P14416); assay: Dopamine D2 receptor (DRD2) small molecule antagonists, cell-based qHTS assay (AID 1963595; active means well fitted inhibition curve with a large enough effect in the signal ratio in the repeat runs, with a control signal flat; the % refers to the signal ratio)
# How it was run: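 HEK293 cells stably expressing DRD2, preincubated with 0.1 mM Ro20-1724 and compounds 10 min, were stimulated with 200 nM NKH477 plus 12 nM quinpirole for 30 min at room temperature; cAMP measured by HTRF (665/620 nm).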
# [20] = biological target: Beta-2 adrenergic receptor (Homo sapiens) (UniProt P07550); assay: Adrenergic beta2 receptor (ADRB2) small molecule agonists, cell-based qHTS assay (AID 1963593);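 further: CHO cells stably overexpressing human ADRB2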
# How it was run: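 CHO cells stably over-expressing ADRB2 were plated overnight at 37C, then dosed with compounds plus a stimulation mix containing 100uM IBMX and 25uM Ro-20-1724 for 0.5hr at room temperature. cAMP was measured by HTRF competition, 1hr.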
# Chain of 5-hydroxytryptamine receptor 2A (Homo sapiens) (P28223 whole entry, looked up): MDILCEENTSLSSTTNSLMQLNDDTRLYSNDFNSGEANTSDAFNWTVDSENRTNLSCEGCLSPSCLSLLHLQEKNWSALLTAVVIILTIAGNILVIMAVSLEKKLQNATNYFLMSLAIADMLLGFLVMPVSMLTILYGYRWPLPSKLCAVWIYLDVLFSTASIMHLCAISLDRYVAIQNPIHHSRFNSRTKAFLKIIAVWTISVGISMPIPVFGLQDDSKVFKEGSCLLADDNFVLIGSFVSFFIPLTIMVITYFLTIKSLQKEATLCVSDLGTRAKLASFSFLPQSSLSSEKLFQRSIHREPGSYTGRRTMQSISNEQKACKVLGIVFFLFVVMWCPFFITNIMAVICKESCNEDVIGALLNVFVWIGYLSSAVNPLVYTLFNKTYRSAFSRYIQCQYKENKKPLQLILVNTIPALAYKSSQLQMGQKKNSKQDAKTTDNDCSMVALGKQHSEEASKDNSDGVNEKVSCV
# Chain of D(2) dopamine receptor (Homo sapiens) (P14416 whole entry, looked up): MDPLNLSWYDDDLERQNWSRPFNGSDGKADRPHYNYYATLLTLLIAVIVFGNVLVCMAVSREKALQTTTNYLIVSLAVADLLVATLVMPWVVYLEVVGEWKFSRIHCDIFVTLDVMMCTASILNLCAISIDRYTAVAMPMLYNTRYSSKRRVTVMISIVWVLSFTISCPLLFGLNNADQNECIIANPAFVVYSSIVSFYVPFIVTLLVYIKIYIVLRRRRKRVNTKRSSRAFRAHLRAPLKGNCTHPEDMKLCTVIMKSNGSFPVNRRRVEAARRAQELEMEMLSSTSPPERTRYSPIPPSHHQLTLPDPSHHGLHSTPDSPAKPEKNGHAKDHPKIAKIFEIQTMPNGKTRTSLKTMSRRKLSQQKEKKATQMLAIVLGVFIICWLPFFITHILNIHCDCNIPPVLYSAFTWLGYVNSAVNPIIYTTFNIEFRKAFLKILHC
# Chain of Gonadotropin-releasing hormone receptor (Homo sapiens) (P30968 whole entry, looked up): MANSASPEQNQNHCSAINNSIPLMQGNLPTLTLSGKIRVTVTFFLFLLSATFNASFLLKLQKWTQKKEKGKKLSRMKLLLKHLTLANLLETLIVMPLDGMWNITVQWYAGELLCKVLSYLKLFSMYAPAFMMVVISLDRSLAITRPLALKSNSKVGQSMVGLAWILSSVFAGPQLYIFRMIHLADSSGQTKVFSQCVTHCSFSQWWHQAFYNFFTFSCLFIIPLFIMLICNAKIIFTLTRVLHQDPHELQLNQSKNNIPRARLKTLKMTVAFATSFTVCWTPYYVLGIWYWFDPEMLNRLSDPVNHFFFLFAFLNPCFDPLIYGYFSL
# Chain of Muscarinic acetylcholine receptor M1 (Homo sapiens) (P11229 whole entry, looked up): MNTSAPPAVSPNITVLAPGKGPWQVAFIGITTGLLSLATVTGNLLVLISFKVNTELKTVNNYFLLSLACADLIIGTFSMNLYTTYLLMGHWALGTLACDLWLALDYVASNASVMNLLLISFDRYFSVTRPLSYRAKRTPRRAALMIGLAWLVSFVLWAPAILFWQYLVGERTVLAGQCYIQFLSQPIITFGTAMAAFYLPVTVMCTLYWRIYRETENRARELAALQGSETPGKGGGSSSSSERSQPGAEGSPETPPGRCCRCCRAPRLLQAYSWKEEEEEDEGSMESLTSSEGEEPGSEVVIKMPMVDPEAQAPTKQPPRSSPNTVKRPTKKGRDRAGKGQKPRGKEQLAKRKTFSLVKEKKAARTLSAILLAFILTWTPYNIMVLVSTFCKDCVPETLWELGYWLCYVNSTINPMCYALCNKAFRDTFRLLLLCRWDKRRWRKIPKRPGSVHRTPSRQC
# Chain of KiSS-1 receptor (Homo sapiens) (Q969F8 whole entry, looked up): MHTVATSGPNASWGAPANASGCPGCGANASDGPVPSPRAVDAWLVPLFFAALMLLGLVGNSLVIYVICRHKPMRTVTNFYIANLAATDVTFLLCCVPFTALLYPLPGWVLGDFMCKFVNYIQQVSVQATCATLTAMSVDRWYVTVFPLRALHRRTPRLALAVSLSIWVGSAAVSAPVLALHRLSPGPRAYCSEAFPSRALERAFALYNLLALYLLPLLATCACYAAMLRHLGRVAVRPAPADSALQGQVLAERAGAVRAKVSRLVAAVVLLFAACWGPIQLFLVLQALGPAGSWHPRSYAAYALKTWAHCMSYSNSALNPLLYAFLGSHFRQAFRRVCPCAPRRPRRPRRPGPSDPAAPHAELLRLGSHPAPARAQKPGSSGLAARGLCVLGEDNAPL
# Chain of Beta-2 adrenergic receptor (Homo sapiens) (P07550 whole entry, looked up): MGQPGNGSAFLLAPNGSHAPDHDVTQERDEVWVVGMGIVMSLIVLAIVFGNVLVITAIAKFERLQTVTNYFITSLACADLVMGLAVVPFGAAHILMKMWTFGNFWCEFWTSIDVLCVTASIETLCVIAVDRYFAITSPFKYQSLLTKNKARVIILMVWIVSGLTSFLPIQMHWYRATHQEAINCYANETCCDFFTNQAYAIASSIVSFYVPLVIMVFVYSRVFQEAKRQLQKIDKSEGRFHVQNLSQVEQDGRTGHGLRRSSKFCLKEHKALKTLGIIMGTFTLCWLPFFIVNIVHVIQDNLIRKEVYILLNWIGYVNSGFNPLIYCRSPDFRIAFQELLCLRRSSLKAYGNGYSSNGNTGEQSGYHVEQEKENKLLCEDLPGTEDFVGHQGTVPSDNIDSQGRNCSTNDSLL
SMILES,Potency [1],Potency [2],Potency [3],outcome [4],outcome [5],Potency [6],Potency [7],Potency [8],Potency [9],Potency [10],Potency [11],Potency [12],Potency [13],Potency [14],Potency [15],Potency [16],Potency [17],Potency [18],Potency [19],Potency [20]
Cc1c(N)cccc1[N+](=O)[O-],inactive,27.8 µM (active),inactive,inactive,inactive,inactive,inactive,inactive,inactive,inactive,inactive,inactive,inactive,inactive,inactive,inactive,inactive,inactive,inactive,–
NS(=O)(=O)Cc1noc2ccccc12,inactive,inactive,inactive,inactive,inactive,inactive,inactive,inactive,inactive,inactive,inactive,inactive,inactive,inactive,inactive,inactive,inactive,–,inactive,inactive
C(=C/c1ccccc1)/c1ccccc1,inactive,inactive,inactive,inactive,inactive,inactive,inactive,inactive,inactive,inactive,inactive,inactive,inactive,inactive,inactive,inactive,inactive,inactive,inactive,inactive
CC(CN1CC(=O)NC(=O)C1)N1CC(=O)NC(=O)C1 (configuration not stated),inactive,inactive,inactive,inactive,inactive,inactive,inactive,inactive,inactive,inactive,19.9 µM (active),inactive,inactive,inactive,inactive,inactive,inactive,inactive,–,inactive
O=C(c1ccco1)N1CCNCC1,inactive,inactive,inactive,inactive,inactive,inactive,inactive,inactive,inactive,inactive,inactive,inactive,inactive,inactive,inactive,inactive,inactive,inactive,inactive,inactive
O=P(O)(O)OCC(O)CO (configuration not stated),inactive,inactive,inactive,inactive,inactive,inactive,inactive,inactive,inactive,inactive,inactive,inactive,inactive,inactive,inactive,inactive,inactive,inactive,inactive,inactive
